Screening data from PubChem BioAssay.
esBAF inh: inhibitors of esBAF chromatin remodeling in mouse ES cells; hit rate 2% among 350,000; reporter increase, % at 12.5 µM; Bmi1-luciferase knock-in reporter, 24 h; 100% = twice the neutral-well signal; in the data active = activation above about 40%; inconclusive = no clear call, values can overlap the other calls;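 note: 0% = median of the plate's neutral control wells and 100% = double that signal; a rise in the Bmi1 reporter signal indicates esBAF inhibition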
Vif imaging: HIV Vif inhibition | inhibition, % at 7.49 µM | hit rate 0.35% among 340,000 | HEK293T cells, Vif self-association by quenched fluorescence, imaging, 24 h | AID 602346; in the data active = inhibition above about 50%, passing the limit was not always enough; inconclusive = no clear call, values can overlap the other calls; inactive = below about 31%
SKN-1 block: inhibitors of C. elegans SKN-1; C. elegans VP596 Pgst-4::GFP/RFP ratio, acrylamide-induced, 24 h; inhibition, % at 21.8 µM; hit rate 0.49% among 360,000;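 active = interference check ratio from 0.5 to 1.5 plus GFP to RFP signal ratio inhibition reaching or exceeding a fixed threshold, cut at about 30% in these data, passing the limit was not always enough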
NadD block: blocks S. aureus nicotinate mononucleotide adenylyltransferase. purified NadD enzyme, colorimetric absorbance read-out. inhibition, % at 20 µM. hit rate 0.78% among 360,000; in the data active = inhibition above about 26%
SMARCA2 activ: SMARCA2 function activation, primary screen | MG213 cells, MMTV-luciferase reporter, dexamethasone, overnight | hit rate 1% among 370,000 | activation, % at 9.1 µM; in the data active = activation above about 7.8%;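 note: 0% = vehicle wells and 100% = reference activator wells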
GRIN3A LBD mod: NR3A (human) ligand-binding domain modulation. Tm shift relative to glycine control, % at 25 µM. hit rate 2.5% among 340,000. NR3A LBD differential scanning fluorimetry, Tm shift; 0% = protein alone, 100% = glycine-bound protein;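 active = melting temperature shift of at least 10% of the positive control shift, at one fixed dose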
* hit, by the source's call; u = inconclusive; x = not tested or not shown. An excerpt weighted towards active compounds, which were near 5.2% of everything screened.

SMILES	esBAF inh	Vif imaging	SKN-1 block	NadD block	SMARCA2 activ	GRIN3A LBD mod
O=C(CN1CCOCC1)NCC[C@@H]1CC[C@@H](NC(=O)Nc2ccc(Cl)cc2)[C@@H](CO)O1	-1	x	x	x	x	x
C[C@@H]1CN([C@@H](C)CO)C(=O)c2cc(NC(=O)C3CC3)ccc2O[C@@H]1CN(C)C(=O)Nc1cccc2ccccc12	0	x	x	x	x	x
O=C(C[C@H]1CC[C@H](NS(=O)(=O)c2ccc(F)cc2)[C@@H](CO)O1)N1CCc2ccccc2C1	2	x	x	x	x	x
C[C@@H]1CCCCO[C@H](CN(C)C(=O)Nc2ccc3c(c2)OCO3)[C@@H](C)CN([C@@H](C)CO)C(=O)c2cc(NS(=O)(=O)c3ccc(F)cc3)ccc2O1	0	x	x	x	x	x
COc1ccccc1OCC(=O)Sc1ccc(C)cc1	-4	10	-2	-4	0	7
Oc1[nH]c2ccccc2c1N=Nc1ccccc1	52*	0	-2	-5	5	-8
O=C(N/N=C/c1ccc(OCc2ccccc2)cc1)c1cccs1	48*	-2	8	6	2	21*
CNC(=O)c1ccc(-c2ccc(OC)cc2)s1	38	-2	-6	-2	4	-15
CC(=O)c1cccc(NC(=O)CSCc2ccc(Br)cc2)c1	x	-4	2	-13	-4	23*
CC(=O)O[C@@H]1[C@H]2[C@@H](C[C@@H](C)[C@@H]3C=CC(=O)[C@@]13C)OC(=O)[C@@H]2C	25	-1	12	-1	-1	0
CCOc1ccc(/C=N/NC(=O)c2ccccc2O)cc1CN1CC2CC(C1)c1cccc(=O)n1C2 (stereo not given)	57*	7	2	19	-1	-1
O=C(COc1ccccc1)Nc1nc2cc3c(cc2s1)OCCO3	17	16	11	-2	2	2
COCCCNC(=O)c1cc(-c2cccnc2)nc2ccccc12	-2	15	4	-3	-1	1
NS(=O)(=O)c1ccc(CNC(=S)Nc2ccc(Cl)c(Cl)c2)cc1	-8	26	-4	-6	-1	12*
Cc1ccccc1-c1nc(Cc2ccccc2)no1	60*	12	24	-3	4	-1
CCOCCCn1c(=NC(C)=O)c(C#N)cc2c(=O)n3ccccc3nc21	x	0	5	3	-4	-1
O=C(Nc1nc2ccc(F)cc2s1)Oc1ccccc1	9	2	2	7	0	-5
Cc1c(NC(=O)CSc2ccc(Cl)cc2)cccc1-c1nc2cc(Cl)ccc2o1	27	-13	15	0	0	18*
O=C(N/N=C/c1cccnc1)c1ccc(NC(=O)c2cccc(Cl)c2)cc1	8	15	1	-2	-1	12*
COc1ccccc1C(=O)Nc1sc2c(c1C(N)=O)CCCC2	29	-10	1	-12	2	35*
Cc1cc(C)cc(NS(=O)(=O)c2ccc3[nH]cc(C(=O)N4CCc5ccccc54)c(=O)c3c2)c1	-4	-9	12	13	-1	13*
FC(F)(F)c1cnc(COc2ccc(Cl)cc2Cl)c(Cl)c1	x	1	14	-6	0	15*
c1ccc2sc(Sc3ncnc4sccc34)nc2c1	x	-6	8	1	6	0
C[C@@H]1CN([C@@H](C)CO)C(=O)c2cc(-c3cccc(F)c3)cnc2O[C@@H]1CN(C)Cc1ccccn1	-8	x	x	x	x	x
CCCNC(=O)C[C@H]1C[C@H]2c3cc(NS(C)(=O)=O)ccc3O[C@H]2[C@H](CO)O1	-2	x	x	x	x	x
SMILES	esBAF inh	Vif imaging	SKN-1 block	NadD block	SMARCA2 activ	GRIN3A LBD mod
CCN(CC)Cc1cc(Nc2c3ccccc3nc3c4ccccc4n(C)c23)cc(CN(CC)CC)c1O	-2	-14	-5	-2	41*	0
CS(=O)(=O)Nc1ccc2c(c1)[C@@H]1C[C@@H](CC(=O)NCc3ccccn3)O[C@@H](CO)[C@@H]1O2	1	x	x	x	x	x
OCCn1c(-c2ccc3c(c2)OCO3)csc1=Nc1ccccc1	78*	-25	11	1	-2	-4
CCOC(=O)C1CCCN(CC(=O)Nc2c(C(=O)OC)[nH]c3ccc(Cl)cc23)C1 (stereo not given)	0	61*	6	3	-1	-2
CCc1ccc(NC(=O)c2cc(C(C)C)on2)cc1	-16	-1	8	3	2	-1
OC(CNCc1ccccc1)(c1ccccc1)c1ccccc1	2	-11	-2	-5	-2	0
FC(F)(F)c1cnc(NNC(=S)Nc2ccc(Cl)cc2)c(Cl)c1	x	-14	26	2	-8	18*
